This passage reports PXC50 and Percent Effect results from ChEMBL document CHEMBL3988442, “University of Dundee, Small-Polar-MMV Screening Library” (2021).

For some assays here: Potency and affinity values are given separately. Where only a bound is given, the exact number is not on record here.

Test [1] deals with T1, Methionyl-tRNA synthetase, putative (Leishmania donovani (strain BPK282A1)) (UniProt E9BF75).
T1 sequence (whole entry): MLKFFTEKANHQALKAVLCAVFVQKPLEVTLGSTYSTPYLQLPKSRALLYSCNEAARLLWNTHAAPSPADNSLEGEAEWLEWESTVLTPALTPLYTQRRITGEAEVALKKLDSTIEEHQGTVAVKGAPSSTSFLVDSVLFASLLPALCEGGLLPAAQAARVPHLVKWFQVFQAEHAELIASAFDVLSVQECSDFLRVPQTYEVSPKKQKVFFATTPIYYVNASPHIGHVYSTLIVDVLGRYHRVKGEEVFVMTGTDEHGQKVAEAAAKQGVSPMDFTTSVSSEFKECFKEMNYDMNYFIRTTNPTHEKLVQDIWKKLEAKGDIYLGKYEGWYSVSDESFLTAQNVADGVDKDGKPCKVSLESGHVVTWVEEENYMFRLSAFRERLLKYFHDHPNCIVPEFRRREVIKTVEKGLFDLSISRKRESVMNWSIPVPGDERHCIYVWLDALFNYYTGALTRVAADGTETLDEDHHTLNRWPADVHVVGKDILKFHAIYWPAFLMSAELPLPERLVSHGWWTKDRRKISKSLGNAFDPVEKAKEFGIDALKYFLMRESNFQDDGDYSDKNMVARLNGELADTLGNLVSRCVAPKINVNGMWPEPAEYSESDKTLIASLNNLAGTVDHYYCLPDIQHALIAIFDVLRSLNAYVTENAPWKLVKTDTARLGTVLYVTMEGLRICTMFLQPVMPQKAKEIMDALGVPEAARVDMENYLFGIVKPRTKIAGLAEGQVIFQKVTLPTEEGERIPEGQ
The test can be described thus: Leishmania donovani Methionine tRNA synthetase (LdMetRS):v7. Dose response assay. Also noted: conc 80 nM, time 150 minutes. In kind it is functional.

The target of test [2] is Protein translocase subunit SecA (Escherichia coli (strain K12)) (UniProt P10408). As to the kind of experiment: Assay to Identify E. coli SecA ATPase Inhibitors. The note with it: 30 µM. Also noted: scale not given: direction of the effect not stated beside the values. In kind it is functional.
Chain of Protein translocase subunit SecA (Escherichia coli (strain K12)) (P10408 whole entry): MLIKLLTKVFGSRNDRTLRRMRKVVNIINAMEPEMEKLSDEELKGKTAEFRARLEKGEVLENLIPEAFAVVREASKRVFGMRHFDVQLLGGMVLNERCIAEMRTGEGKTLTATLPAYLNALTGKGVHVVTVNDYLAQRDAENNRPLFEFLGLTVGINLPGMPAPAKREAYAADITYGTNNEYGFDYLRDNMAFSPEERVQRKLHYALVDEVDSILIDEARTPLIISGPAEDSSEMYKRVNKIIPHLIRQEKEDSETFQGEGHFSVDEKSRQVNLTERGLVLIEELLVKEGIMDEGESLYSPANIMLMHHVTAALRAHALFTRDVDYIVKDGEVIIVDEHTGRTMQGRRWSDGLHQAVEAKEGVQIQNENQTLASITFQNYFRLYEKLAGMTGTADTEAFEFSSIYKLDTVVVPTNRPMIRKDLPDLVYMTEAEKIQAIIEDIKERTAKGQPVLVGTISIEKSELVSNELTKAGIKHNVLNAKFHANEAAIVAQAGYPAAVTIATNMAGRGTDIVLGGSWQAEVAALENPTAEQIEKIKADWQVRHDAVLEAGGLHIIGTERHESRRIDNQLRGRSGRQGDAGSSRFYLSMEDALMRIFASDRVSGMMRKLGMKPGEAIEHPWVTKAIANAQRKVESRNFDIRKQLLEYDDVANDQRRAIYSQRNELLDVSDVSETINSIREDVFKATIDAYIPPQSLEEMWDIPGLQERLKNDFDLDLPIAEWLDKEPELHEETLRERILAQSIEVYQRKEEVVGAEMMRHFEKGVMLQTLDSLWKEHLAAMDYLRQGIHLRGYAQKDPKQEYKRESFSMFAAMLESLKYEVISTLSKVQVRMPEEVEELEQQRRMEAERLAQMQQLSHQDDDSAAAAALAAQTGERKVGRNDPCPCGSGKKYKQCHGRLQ
For test [3], the target named is T2, Ubiquitin-activating enzyme e1, putative (Leishmania donovani (strain BPK282A1)) (UniProt E9BSI1).
T2 sequence (whole entry): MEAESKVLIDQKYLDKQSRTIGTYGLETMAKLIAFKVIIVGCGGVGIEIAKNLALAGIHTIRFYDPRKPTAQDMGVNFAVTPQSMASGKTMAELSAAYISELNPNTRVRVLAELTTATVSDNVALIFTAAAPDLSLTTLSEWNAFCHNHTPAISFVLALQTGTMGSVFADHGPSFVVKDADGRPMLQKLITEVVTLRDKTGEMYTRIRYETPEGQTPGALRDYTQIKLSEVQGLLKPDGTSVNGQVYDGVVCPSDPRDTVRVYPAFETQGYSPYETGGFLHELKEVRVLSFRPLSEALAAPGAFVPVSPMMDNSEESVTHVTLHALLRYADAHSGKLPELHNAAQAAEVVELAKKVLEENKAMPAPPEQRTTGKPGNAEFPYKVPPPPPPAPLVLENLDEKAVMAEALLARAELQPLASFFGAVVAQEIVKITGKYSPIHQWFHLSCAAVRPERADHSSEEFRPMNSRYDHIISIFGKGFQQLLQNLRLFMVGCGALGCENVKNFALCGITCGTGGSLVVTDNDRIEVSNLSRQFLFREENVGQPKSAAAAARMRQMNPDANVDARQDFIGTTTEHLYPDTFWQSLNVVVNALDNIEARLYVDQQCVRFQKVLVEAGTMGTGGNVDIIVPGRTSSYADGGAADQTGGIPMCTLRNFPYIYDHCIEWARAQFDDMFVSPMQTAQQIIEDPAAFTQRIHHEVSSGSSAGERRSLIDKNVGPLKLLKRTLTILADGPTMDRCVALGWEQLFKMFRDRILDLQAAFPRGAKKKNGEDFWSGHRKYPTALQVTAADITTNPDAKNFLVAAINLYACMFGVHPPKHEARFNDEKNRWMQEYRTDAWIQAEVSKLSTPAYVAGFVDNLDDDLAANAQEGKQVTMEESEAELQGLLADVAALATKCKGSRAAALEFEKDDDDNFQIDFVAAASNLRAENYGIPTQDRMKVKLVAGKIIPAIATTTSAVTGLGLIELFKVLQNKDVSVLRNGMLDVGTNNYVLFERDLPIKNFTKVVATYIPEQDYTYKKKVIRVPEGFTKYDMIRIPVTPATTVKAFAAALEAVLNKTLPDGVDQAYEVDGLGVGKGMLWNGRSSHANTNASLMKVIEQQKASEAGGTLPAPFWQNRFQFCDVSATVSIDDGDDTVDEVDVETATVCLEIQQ
As to the kind of experiment: Leishmania donovani Ubiquitin Activating Enzyme (LdE1). In kind it is functional. Also noted: scale not given: direction of the effect not stated beside the values. The settings on record: 30 µM.

In test [4] the target is AMP-activated protein kinase, AMPK (Homo sapiens) (UniProt P54646+O43741+P54619+Q9UGJ0+Q9Y478+Q13131+Q9UGI9). The test can be described thus: AMP-dependent Kinase enzyme assay. An in vitro enzyme assay that detects ADP turnover that is directly proportional to AMPK activity. This uses naive AMPK that is activated during the assay with MK-8722. It is filed as functional. Also noted: scale not given: direction of the effect not stated beside the values. The note with it: 30 µM.

The target in test [5] is Sialic acid-binding Ig-like lectin 9 (Homo sapiens) (UniProt Q9Y336). As to the kind of experiment: Hs-Siglec9 ALPHAscreen SOP 20170721. Also noted: scale not given: direction of the effect not stated beside the values. The settings on record: 10 µM. A general note: Alpha assays give light when donor and acceptor beads are brought close together.
Chain of Sialic acid-binding Ig-like lectin 9 (Homo sapiens) (Q9Y336 whole entry): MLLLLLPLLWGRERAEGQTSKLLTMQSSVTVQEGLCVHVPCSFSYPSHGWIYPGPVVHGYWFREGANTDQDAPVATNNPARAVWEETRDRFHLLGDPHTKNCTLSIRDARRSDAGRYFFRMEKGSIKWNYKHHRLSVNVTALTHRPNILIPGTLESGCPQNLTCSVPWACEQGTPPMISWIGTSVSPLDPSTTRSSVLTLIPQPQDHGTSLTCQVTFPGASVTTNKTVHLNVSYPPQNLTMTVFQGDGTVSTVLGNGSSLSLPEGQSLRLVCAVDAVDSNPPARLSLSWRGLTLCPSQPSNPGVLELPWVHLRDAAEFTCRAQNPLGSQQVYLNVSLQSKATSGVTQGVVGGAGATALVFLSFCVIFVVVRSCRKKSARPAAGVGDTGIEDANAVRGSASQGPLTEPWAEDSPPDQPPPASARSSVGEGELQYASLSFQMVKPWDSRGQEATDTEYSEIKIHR
A further test has as its system Trypanosoma cruzi. As to the kind of experiment: Trypanosoma cruzi phosphomannomutase and mannose-1-phosphate guanylyltransferase assay. It is filed as functional. More on the design: scale not given: direction of the effect not stated beside the values. The settings on record: 10 µM.
The target of test [6] is T3, Arginase-2, mitochondrial (Homo sapiens) (UniProt P78540).
T3 sequence (whole entry): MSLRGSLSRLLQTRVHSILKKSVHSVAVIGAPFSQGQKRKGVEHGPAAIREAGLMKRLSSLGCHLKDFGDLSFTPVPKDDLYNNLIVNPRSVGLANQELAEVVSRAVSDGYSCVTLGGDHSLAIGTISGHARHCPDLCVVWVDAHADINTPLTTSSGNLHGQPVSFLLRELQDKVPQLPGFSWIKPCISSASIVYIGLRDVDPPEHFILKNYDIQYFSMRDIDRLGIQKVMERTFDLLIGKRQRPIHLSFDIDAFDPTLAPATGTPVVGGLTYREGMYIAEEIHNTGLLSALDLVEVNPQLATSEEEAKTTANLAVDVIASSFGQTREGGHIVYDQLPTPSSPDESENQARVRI
As to the kind of experiment: in vitro enzyme assay to detect the production of urea directly proportional to the activity of Arginase II. More on the design: scale not given: in the data most compounds retested in dose-response had high values. It is filed as functional.

Test [7] has as its target T4, Proteasome subunit beta (Trypanosoma cruzi) (UniProt O96673).
T4 sequence (whole entry): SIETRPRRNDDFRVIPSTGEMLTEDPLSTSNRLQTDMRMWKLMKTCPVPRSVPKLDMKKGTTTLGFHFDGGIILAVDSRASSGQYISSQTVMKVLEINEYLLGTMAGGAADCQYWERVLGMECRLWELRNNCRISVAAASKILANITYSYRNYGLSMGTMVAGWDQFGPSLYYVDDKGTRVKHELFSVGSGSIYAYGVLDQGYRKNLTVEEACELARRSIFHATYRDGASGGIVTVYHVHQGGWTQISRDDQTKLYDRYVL
The test can be described thus: Trypanosoma cruzi proteasome chymotrypsin-like activity (TcProtChymo) assay. In kind it is functional. More on the design: scale not given: in the data most compounds retested in dose-response had high values. The settings on record: 9.37 µM.

The next test is filed under the species Homo sapiens. As to the kind of experiment: To identify inhibition of the IFN signalling (Jak-Stat) pathway via expression of an eGFP reporter gene under the control of an IFN-stimulated response element (ISRE) containing MxA promoter. In kind it is functional. Also noted: scale not given: direction of the effect not stated beside the values. The note with it: 30 µM. Background: Reporter assays use an easily measured gene product as a stand-in for the process of interest.

Test [8] addresses T5, Tyrosyl-tRNA synthetase, putative (Trypanosoma cruzi (strain CL Brener)) (UniProt Q4DSP6).
T5 sequence (whole entry): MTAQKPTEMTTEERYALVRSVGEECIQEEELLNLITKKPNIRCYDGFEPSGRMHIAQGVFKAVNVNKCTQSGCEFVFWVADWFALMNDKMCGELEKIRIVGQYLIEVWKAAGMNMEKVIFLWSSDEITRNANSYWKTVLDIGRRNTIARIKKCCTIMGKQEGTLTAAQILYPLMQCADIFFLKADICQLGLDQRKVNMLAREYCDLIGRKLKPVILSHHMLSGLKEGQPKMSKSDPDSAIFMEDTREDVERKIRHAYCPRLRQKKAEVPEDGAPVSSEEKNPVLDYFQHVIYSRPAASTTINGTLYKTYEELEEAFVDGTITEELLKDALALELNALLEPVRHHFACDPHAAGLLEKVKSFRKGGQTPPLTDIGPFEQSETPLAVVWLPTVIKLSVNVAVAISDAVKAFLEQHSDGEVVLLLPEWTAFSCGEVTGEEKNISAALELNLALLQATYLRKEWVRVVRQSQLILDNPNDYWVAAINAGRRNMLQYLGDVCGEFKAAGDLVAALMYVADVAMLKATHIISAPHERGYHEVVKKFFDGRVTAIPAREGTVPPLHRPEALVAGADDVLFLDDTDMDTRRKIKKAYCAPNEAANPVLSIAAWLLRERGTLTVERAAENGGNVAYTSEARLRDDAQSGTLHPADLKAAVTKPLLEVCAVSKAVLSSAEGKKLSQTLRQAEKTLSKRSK
The test can be described thus: Trypanosoma cruzi tyrosyl tRNA synthetase (TcYRS) _High Tyrosine SOP. It is filed as functional. More on the design: scale not given: in the data most compounds retested in dose-response had high values. The note with it: 30 µM.

The target in test [9] is T5, Tyrosyl-tRNA synthetase, putative (Trypanosoma cruzi (strain CL Brener)). The test can be described thus: Trypanosoma cruzi tyrosyl tRNA synthetase (TcYRS) SOP. More on the design: scale not given: direction of the effect not stated beside the values. It is filed as functional. The settings on record: 30 µM.
Test [10] deals with Chromo domain-containing protein 1 (Saccharomyces cerevisiae (strain ATCC 204508 / S288c) (Baker's yeast)) (UniProt P32657). The test can be described thus: ScCHD-1 Enzyme Inhibition Assay. In kind it is functional. Also noted: scale not given: in the data most compounds retested in dose-response had high values. The note with it: 30 µM.
Chain of Chromo domain-containing protein 1 (Saccharomyces cerevisiae (strain ATCC 204508 / S288c) (Baker's yeast)) (P32657 whole entry, the tested form may be a part): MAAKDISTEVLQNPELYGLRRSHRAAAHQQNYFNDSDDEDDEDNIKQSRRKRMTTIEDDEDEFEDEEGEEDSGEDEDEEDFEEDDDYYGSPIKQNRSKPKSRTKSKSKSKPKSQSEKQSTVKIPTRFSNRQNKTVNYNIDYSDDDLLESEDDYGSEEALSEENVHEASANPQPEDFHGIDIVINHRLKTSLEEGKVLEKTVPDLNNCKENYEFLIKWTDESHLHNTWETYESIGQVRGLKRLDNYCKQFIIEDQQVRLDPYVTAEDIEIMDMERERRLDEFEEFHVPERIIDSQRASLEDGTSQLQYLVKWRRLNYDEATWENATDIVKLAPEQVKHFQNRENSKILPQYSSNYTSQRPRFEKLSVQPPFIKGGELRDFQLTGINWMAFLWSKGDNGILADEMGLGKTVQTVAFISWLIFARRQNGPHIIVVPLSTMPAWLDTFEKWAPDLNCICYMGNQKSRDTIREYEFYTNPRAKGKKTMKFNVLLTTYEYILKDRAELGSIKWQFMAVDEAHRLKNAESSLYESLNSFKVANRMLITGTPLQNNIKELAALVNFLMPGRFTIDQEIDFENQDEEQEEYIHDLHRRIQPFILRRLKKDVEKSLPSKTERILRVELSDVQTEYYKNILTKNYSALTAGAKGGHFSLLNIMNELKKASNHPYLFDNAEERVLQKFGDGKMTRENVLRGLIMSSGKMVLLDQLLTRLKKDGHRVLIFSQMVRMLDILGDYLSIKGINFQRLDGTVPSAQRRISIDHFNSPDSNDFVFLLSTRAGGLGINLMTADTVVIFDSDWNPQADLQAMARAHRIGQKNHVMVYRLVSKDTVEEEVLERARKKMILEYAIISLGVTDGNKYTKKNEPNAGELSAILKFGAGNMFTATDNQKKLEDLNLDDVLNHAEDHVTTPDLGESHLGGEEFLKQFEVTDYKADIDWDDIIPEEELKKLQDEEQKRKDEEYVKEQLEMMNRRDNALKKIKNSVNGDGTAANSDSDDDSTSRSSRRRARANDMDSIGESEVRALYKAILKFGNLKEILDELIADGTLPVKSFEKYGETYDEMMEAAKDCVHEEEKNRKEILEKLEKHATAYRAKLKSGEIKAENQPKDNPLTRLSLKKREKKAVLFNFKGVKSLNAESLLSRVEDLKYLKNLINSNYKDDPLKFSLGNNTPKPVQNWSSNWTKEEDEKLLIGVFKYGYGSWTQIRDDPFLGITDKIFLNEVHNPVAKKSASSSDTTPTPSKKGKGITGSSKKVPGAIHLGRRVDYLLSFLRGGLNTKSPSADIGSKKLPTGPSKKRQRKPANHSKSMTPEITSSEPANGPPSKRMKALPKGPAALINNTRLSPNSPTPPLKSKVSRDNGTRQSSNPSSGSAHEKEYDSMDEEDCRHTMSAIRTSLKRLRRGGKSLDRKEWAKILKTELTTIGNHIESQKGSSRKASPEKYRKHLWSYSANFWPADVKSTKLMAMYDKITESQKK

Turning to `Cc1nnc(NCC2(c3ccccc3)CC2)c(C#N)c1C`, the PXC50 in test [1] (MAX_EFFECT 6.650831354) and in test [1] (MAX_EFFECT 11.79577465) was < 4 each time. Also, the Percent Effect in test [2] is -6.81%; in [3] it was 0%; in test [4] it was -11.8%; in test [5], 5.06%; in the test with Trypanosoma cruzi it was -3.09%; in test [6] (33.3 µM), 1.43%. For the same molecule, the Percent Effect was 8.1% in [7]; 13% in the test listed under Homo sapiens; -0.529% in test [8]; 4.88% in test [9]; -4.42% in [10].
Regarding `FC1(F)CCN(Cc2cccnc2)CC12CCN(c1ccccn1)C2` (configuration not stated), the PXC50 in [1] (MAX_EFFECT 12.14788732) and in test [1] (MAX_EFFECT 12.35154394) was < 4 throughout. Besides, the Percent Effect was -2.18% in [2]; 16.2% in [3]; 5.61% in test [4]; -2.07% in test [5]; -4.99% in the test on Trypanosoma cruzi; 17.5% in test [6] (33.3 µM). Moreover, the Percent Effect was 21.4% in [7]; 33.7% in the test filed under Homo sapiens; 1.08% in test [8]; 12.8% in test [9]; -3.06% in test [10].
In the case of `CN(CC1CC1)c1ccc2ccc(C(=O)NCCN3CCOCC3)cn12`, the PXC50 in test [1] (BOTTOM -1.512370452, HILLSLOPE 1.01203919, MAX_EFFECT 54.40140845, TOP 92.97919978) was determined as 4.18; in test [1] (BOTTOM -1.802135636, HILLSLOPE 1.091019119, MAX_EFFECT 56.05700713, TOP 88.72898538), 4.23. Moreover, the Percent Effect is 0.0454% in [2]; 6.49% in [3]; -2.21% in test [5]; 2.06% in the test with Trypanosoma cruzi; 2.28% in test [6] (33.3 µM); 0.944% in test [7]. Besides, the Percent Effect in the test listed under Homo sapiens was 29.3%; in test [8], 34.8%; in test [9] it was 15%; in [10], -2.15%.
With `COc1ccc(CN2C[C@@H](N(C)Cc3ccco3)[C@H]3OCCC[C@H]32)cc1`, the Percent Effect was -4.13% in test [2]; 5.33% in test [3]; 8.07% in test [4]; 3.01% in test [5]; -5.71% in the test on Trypanosoma cruzi; -8.11% in test [6] (30 µM). Also, the Percent Effect in [6] (33.3 µM) was 0.699%; in test [7], 11%; in the test filed under Homo sapiens, 9.72%; in test [8], 3.19%; in test [9], 8.97%; in [10] it was -3.71%.
With `COc1cc(C(=O)N(CCC#N)Cc2ccccn2)cc(OC)c1C`, the Percent Effect was -4.24% in [2]; -2.67% in test [3]; -4.3% in test [4]; 14.4% in test [5]; 7.89% with Trypanosoma cruzi; 2.7% in [6] (30 µM). In addition, the Percent Effect was -1.04% in test [6] (33.3 µM); 0.523% in test [7]; 6.76% in the test filed under Homo sapiens; -0.546% in [8]; 3.7% in [9]; -3.63% in [10].
